PubChem BioAssay (NCI)
Where “and” joins values, the source holds several entries; their conditions need not be identical. Equal values may be shown once. Compounds without any hit were thinned out: in the full panel of roughly 83,000, 20% have a hit.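 Negative percent growth values reflect cell death: -40 means 40% of the cells present at the start died, and -100 means all died.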 Calls of active or inactive are those of the source. Rule for the calls: active = growth percent below 10; inactive = the rest.

What follows are compounds tested on MDA-MB-468 breast (assay: NCI-60 one-dose screen, 48 h (100 = growth as untreated, 0 = no growth, -100 = all killed)). Conditions: 10 µM unless noted.

| SMILES | growth |
| --- | --- |
| OCc1n(Cc2ccc3ccccc3c2)cc[n+]1Cc1ccc2ccccc2c1 | -29% (active) |
| O=C1C=CC2(NN=C(c3ccccc3)N2c2cccc(Cl)c2)C(Cl)=C1 (stereo not given) | 71.7% (inactive) |
| C#CCOc1c(OC)cc(C(=O)/C(C)=C/c2cccc(N=[N+]=[N-])c2)cc1OC | 24.2% (inactive) |
| COc1cc2[nH]c(C(=O)c3cc(OC)c(OC)c(OC)c3)c(N)c2cc1C#CC1CC1 | 23.4% (inactive) |
| CNC(=O)c1cc(Oc2ccc(NC(=O)Nc3ccc(Cl)c(C(F)(F)F)c3)c(F)c2)ccn1 | -49.1% (active) |
| CC1CC(=O)C2=C(C1)Nc1ccc(Br)cc1CC2c1c[nH]c2ccc(Br)cc12 (stereo not given) | -3.65% (active) |
| COc1ccc(-c2nc3sc(-c4ccc(Cl)cc4)cn3n2)cc1 | 33.4% (inactive) |
| CCCCN(CCCC)C(=O)[C@H](CC)[C@@H]1CC[C@@H](C)[C@@H]([C@H](C)[C@@H](O)[C@@H](C)C(=O)[C@H](CC)C2O[C@]3(C=CC(=O)[C@]4(CC[C@@](C)([C@H]5CC[C@](O)(CC)[C@H](C)O5)O4)O3)[C@H](C)C[C@@H]2C)O1 (stereo not given in full) | -11.5% (active) |
| Clc1ccc(-c2nnc(COc3ccccc3Cl)o2)cc1 | 93.7% (inactive) |
| CN(C)c1ccc(C(=C2C=CC(=[N+](C)C)C=C2)c2ccc(N(C)C)cc2)cc1 | -82.4% (active) |
| C#CCOc1ccc(C2=NN(CCCC)C3N=C(Cl)c4ncn(CCCC)c4N23)cc1OCC#C (stereo not given) | 80.4% (inactive) |
| CCCCCCNC(=O)Oc1ccc(/C(=C(\C)c2ccc(Cl)cc2)c2ccc(OCCN3CCCCC3)cc2)cc1 | 25.1% (inactive) |
| Nc1ncc(-c2cnn(C3CCNCC3)c2)cc1-c1nc2ccccc2o1 | -29.1% (active) |
| O=C(O)c1cc2ccccc2s1 | 112% (inactive) |
| O=C(CCCCCCSc1nc(-c2ccccc2)cc(-c2ccccc2)n1)NO | 43.2% (inactive) |
| COC(=O)CCC/C=C\C[C@H]1C=CC(=O)/C1=C/C[C@@H](O)CCc1cccc(C(F)(F)F)c1 | -14.5% (active) |
| CN1CCN(c2ccc(NC3=C(Cl)C(=O)c4ncccc4C3=O)cc2C#N)CC1 | -65% (active) |
| COc1ccc2c(O)c(/C=C3\N=Nc4ncccc43)oc2c1C[C@@H]1CCNC[C@H]1F | -52.9% (active) |
| O=C(CSc1nnc(-c2ccc(Cl)cc2)n1-c1ccccc1)Nc1cccc(F)c1 | 17.2% (inactive) |
| Nc1ncnc2c1c(-c1cccc(Cl)c1)nn2CC(=O)N1CCOCC1 | 98.6% (inactive) |

| SMILES | growth |
| --- | --- |
| Cc1ccc(C2=Nc3c(N)nc(N)nc3NC(c3cccc(Nc4ccnc5cc(C(F)(F)F)ccc45)c3)C2)cc1 (stereo not given) | 14.7% (inactive) |
| COc1ccc(OC)c2c1C(=O)CC2C (stereo not given) | 99.6% (inactive) |
| COc1ccc(-c2ccc(NNC(=O)c3ccc(F)cc3)nn2)cc1OC | 56.2% (inactive) |
| CC[C@@H]1O[C@H](O[C@@H](c2cnc[nH]2)[C@H](NC(=O)c2nc([C@H](CC(N)=O)NC[C@@H](N)C(N)=O)nc(N)c2C)C(=O)N[C@H](C)[C@H](O)[C@H](C)C(=O)N[C@@H](C(=O)NCCc2nc(-c3nc(C(=O)NCCCCN=C(N)N)cs3)cs2)[C@@H](C)O)[C@H](O[C@@H]2O[C@H](CO)[C@H](O)[C@H](OC(N)=O)[C@@H]2O)[C@H](C)[C@@H]1C | 57% (inactive) |
| CCCCCCCCOC(=O)C(C)OC(=O)OCCOCCOC(=O)OC(C)C(=O)OCCCCCCCC (stereo not given) | 98.6% (inactive) |
| CC1Cc2cc(F)ccc2-n2cccc21 (stereo not given) | 136% (inactive) |
| CCOC(=O)C(=CNc1ccccc1[N+](=O)[O-])C(=O)OCC | 86% (inactive) |
| C1CN(SSN2CCOCC2)CCO1 | -66.4% [100 µM] (active) |
| CCOC(=O)C(C(C)=O)c1nc2sc3cc(Cl)c(Cl)cc3n2c(=O)c1C#N (stereo not given) | 89.5% (inactive) |
| O=C1/C=C/[C@@H](O)[C@@H]2C[C@@H](O)C[C@H]2/C=C/CCC[C@H](C(F)(F)F)O1 | -69.1% (active) |
| CCOC(=O)c1ccc(Nc2sc(C(=O)c3cccc([N+](=O)[O-])c3)c(N)c2C#N)cc1 | 4.24% (active) |
| Cc1oc2c(Cc3ccc(NC(=O)c4ccc(Cl)cc4)cc3)ncnc2c1C(=O)NO | 92.1% (inactive) |
| C=C1CC[C@@H]2[C@](C)(COC(C)=O)[C@H](OC(C)=O)CC[C@@]2(C)[C@@H]1CC(Nc1ccc(S(=O)(=O)Nc2ccc(Cl)nn2)cc1)C1=CCOC1=O (stereo not given in full) | -32.3% (active) |
| COc1ccc2c(c1)c(-c1nonc1-c1c[nH]c3ccc(Br)cc13)cn2C | 52.4% (inactive) |
| NC(N)=Nc1nc2ccccc2n2c1nc1ccccc12 | 35.1% (inactive) |
| Cc1ccc(Nc2nc(N)nc(N)c2N=O)cc1Cl | 40% (inactive) |
| Nc1ncnc2c1ncn2C1OC(CO)C(O)C1O (stereo not given) | 116% (inactive) and -13.3% (active) |
| CC(C)(C)c1[nH]nc2c1C(c1cc3ccccc3[nH]c1=O)Nc1cc(C(=O)Nc3ccc(Cl)cc3)ccc1N2 (stereo not given) | -15.9% (active) |
| O=C1C(=O)c2c(nc3ncccn23)-c2ccccc21 | -64.9% (active) |
| COc1ccc(-c2cc(C(=O)N=Nc3c(O)[nH]c4ccccc34)no2)cc1 | 106% (inactive) |
